Measles CPE – compounds protecting cells from measles virus cytopathic effect, primary screen, measles RdRp inhibitor project, single point, MLSMR library, absorbance | Measles virus-infected cells, CPE protection | hit rate 1.5% among 140,000 | protection (pct of control), % at 4 µM; in the data active = protection mostly above about 24%, no sharp cut-off; inactive = mostly below about 26%
CYP2C9 inh – blockers of cytochrome P450 2C9 activity – biochemical, luminescence, ADME assay, primary screen; P11712; CYP2C9 Supersomes, luciferin-H conversion; inhibition, % at 5 µM; hit rate 20% among 96,000; AID 777, 2007;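 active = blocking of liver enzyme CYP2C9 beyond about 50% at 5 µM, limit read from the data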
Target sequence (P11712 whole entry, looked up): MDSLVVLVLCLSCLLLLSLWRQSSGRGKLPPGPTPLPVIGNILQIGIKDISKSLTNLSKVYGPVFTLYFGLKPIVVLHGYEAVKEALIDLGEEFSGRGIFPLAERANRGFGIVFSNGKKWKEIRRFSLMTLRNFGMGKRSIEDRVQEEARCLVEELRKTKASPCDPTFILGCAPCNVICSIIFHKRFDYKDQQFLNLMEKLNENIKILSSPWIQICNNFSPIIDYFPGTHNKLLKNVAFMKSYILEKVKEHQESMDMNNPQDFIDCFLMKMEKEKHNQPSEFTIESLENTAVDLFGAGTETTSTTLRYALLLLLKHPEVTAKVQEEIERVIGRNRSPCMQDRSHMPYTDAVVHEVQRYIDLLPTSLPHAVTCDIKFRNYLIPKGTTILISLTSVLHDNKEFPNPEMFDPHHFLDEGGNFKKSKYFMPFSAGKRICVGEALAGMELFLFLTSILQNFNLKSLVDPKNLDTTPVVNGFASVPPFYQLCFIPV
CYP2C19 act – human CYP2C19 activators, primary screen, biochemical, luminescence | Cytochrome P450 2C19 (Homo sapiens), P33261 | 96,000 tested, under 10 active | activation factor at 5 µM | recombinant CYP2C19, luciferin-H EGE luminescence; hits give high values; 0 = fully inhibited enzyme, 1 = untreated enzyme;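 active = activation factor of at least 2 at 5 µM in the primary screen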
CYP2C9 activ – human CYP2C9 activators, primary screen, biochemical, luminescence. AID 1024, 2008. Cytochrome P450 2C9 (Homo sapiens), P11712. activation factor at 5 µM. hit rate 1.4% among 96,000. recombinant CYP2C9, luciferin-H conversion; hits give high values; factor 1 = untreated enzyme, 0 = blocked;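 active = activation factor of 2 or more for CYP2C9 at a 5 µM dose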
CYP2C19 inh – blockers of cytochrome P450 2C19 activity – biochemical, luminescence, ADME assay, primary screen; hit rate 21% among 96,000; CYP2C19 Supersomes, luciferin-H EGE luminescence, 30 min; P33261; inhibition, % at 5 µM;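 active = CYP2C19 inhibition above a set limit at 5 µM in the primary screen, cut at about 50% in these data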
Large screens that a line does not name were inactive. Rows were chosen to be rich in hits. Some 22% of all compounds tested hit in one or more screens of this group.

CCn1c(COc2ccccc2C)nnc1SCC(=O)O	none
Cc1ccc(C(=O)NCC(=O)NCC(=O)OCc2ccc(Cl)cc2)cc1	none (no result: CYP2C9 inh, CYP2C19 act, CYP2C9 activ, CYP2C19 inh)
O=S(=O)(c1ccc2nc(SCc3cccc(Cl)c3)[nH]c2c1)N1CCOCC1	none (no result: CYP2C9 inh, CYP2C19 act, CYP2C9 activ, CYP2C19 inh)
Cc1ccc(C(=O)O/N=C/c2c(N3CCOCC3)n(C)c3ccccc23)cc1	CYP2C9 inh 84, CYP2C19 inh 68
N/C(=N\OC(=O)c1cccc(Cl)c1)c1ccccn1	none (no result: CYP2C9 inh, CYP2C19 act, CYP2C9 activ, CYP2C19 inh)
Cc1ccc2oc(=O)c3cnn(CC(=O)N4CCN(c5ccccc5)CC4)c3c2c1	none
Cc1c(CNC2CCCC2)c(C(=O)O)c(C)n1Cc1ccccc1	none (no result: CYP2C9 inh, CYP2C19 act, CYP2C9 activ, CYP2C19 inh)
CCOC(=O)c1ccc(NC(=O)NC2CCN(CC(=O)NCc3ccc4c(c3)OCO4)CC2)cc1	none
CN(C)c1nccc(Nc2ccccc2)c1C#N	CYP2C19 inh 51
COc1ccc(OC)c(Nc2nc(-c3sc(NC(=O)c4ccccc4)nc3C)cs2)c1	none
COc1ccc(-n2cccc2C=O)cc1	none (no result: CYP2C9 inh, CYP2C19 act, CYP2C9 activ, CYP2C19 inh)
CCOc1ccc(N/C=C/C(=O)c2ccc(OC)cc2)c([N+](=O)[O-])c1	CYP2C9 activ 3
O=C(Nc1c(F)cccc1F)c1ccc(-n2cncn2)nc1	CYP2C19 inh 93
CCn1c(COc2cccc3ccccc23)nnc1SCC(=O)OC1CCCCC1	CYP2C19 inh 88
CCCCn1c(NC(=O)c2ccc(Br)o2)c(S(=O)(=O)c2ccccc2)c2nc3ccccc3nc21	CYP2C9 inh 83.3
O=C(CNS(=O)(=O)c1ccc(F)cc1)N1CCN(c2ccccc2)CC1	none
Cc1ccccc1N1CC(O)(c2ccccc2)[N+]2=C1SCC2 (centres undefined)	none (no result: CYP2C9 inh, CYP2C19 act, CYP2C9 activ, CYP2C19 inh)
O=c1[nH]cnc2scc(-c3ccc(F)cc3)c12	none
Cc1nc2ccc(S(=O)(=O)NC(C(=O)N3CCC(C)CC3)C(C)C)cc2s1 (centres undefined)	none
COC(=O)c1ccc(CSc2nc3scc(-c4cccs4)c3c(=O)[nH]2)o1	CYP2C9 inh 57.2
Cc1ccc(N2CC(C(=O)Nc3ccc(S(=O)(=O)N4CCOCC4)cc3)CC2=O)cc1 (centres undefined)	none
Cc1ccc(C2CC(=O)NC(SCc3ccccc3)=C2C#N)o1 (centres undefined)	CYP2C9 inh 53
CCOc1ccc(-n2c(SCC(=O)Nc3ccc4c(c3)OCO4)nc3c(c2=O)SCC3)cc1	CYP2C9 inh 59 (no result: Measles CPE)
NC(=O)C1(N2CCCCC2)CCN(CC(=O)Nc2ccccc2Sc2ccccc2)CC1	CYP2C19 inh 79
CC(CNS(=O)(=O)c1cc(Cl)ccc1Cl)CN(C)C (centres undefined)	none
CCOC(=O)c1cccc(NC(=O)CSc2nnc(COc3ccccc3)n2CC)c1	CYP2C9 inh 63, CYP2C19 inh 58
COc1ccc(C(C(=O)NCc2ccccc2)N(Cc2ccc3c(c2)OCO3)C(=O)c2cnccn2)cc1 (centres undefined)	CYP2C9 inh 94, CYP2C19 inh 94
CC(C)(C)C(=O)NC(NC(=S)Nc1sc2c(c1C#N)CCCC2)C(Cl)(Cl)Cl (centres undefined)	none
Cc1ccc(S(=O)(=O)N(CC(=O)N2CCC(C(N)=O)CC2)Cc2ccc(F)cc2)cc1	none
CN1CCc2nc(SCC(=O)Nc3cccc(F)c3)c(C#N)c(-c3cccs3)c2C1	CYP2C9 inh 100, CYP2C19 inh 95
CC(C)Sc1nc(N)nc(-c2cccs2)c1C#N	CYP2C9 inh 75
CCOc1ccc(C(=O)NCC2OCCc3ccccc32)cc1 (centres undefined)	none (no result: CYP2C9 inh, CYP2C19 act, CYP2C9 activ, CYP2C19 inh)
O=C(c1ccco1)N1CCN(/C(=N/S(=O)(=O)c2cccs2)c2ccccc2Cl)CC1	none
Cc1ccc(C(=O)CSC2=C(C#N)C(c3ccco3)C3=C(CCCC3=O)N2)cc1 (centres undefined)	CYP2C9 inh 92, CYP2C19 inh 88
CCOc1ccc(NC2c3ccccc3C(=O)N2Cc2ccc3c(c2)OCO3)cc1 (centres undefined)	CYP2C9 inh 98, CYP2C19 inh 99
O=C1c2ccccc2C(=O)N1CCn1nc(Cl)nc1Cl	none
COc1ccc(C)cc1NC(=O)CSc1nnc(CC(=O)Nc2cccc(C(F)(F)F)c2)n1C	none
CC(Oc1ccc(Cl)cc1Cl)C(=O)NCCCn1ccnc1 (centres undefined)	CYP2C9 inh 99, CYP2C19 inh 100
Cc1ccc(OCc2nnc(SCC(=O)C(C)(C)C)n2Cc2ccco2)cc1	CYP2C9 inh 74
CC(=O)Nc1ccccc1Sc1ccccc1	CYP2C19 inh 79
CS(=O)(=O)N(Cc1ccccc1F)c1ccccc1	none (no result: CYP2C9 inh, CYP2C19 act, CYP2C9 activ, CYP2C19 inh)
CCOc1ccc(Nc2nc(Cc3nnc(SCC(=O)NC4CCCCC4)n3C)cs2)cc1	CYP2C9 inh 91, CYP2C19 inh 79
Cc1ccc(-c2csc3ncnc(OCC(=O)NC(=O)NCc4ccco4)c23)cc1	CYP2C19 inh 50.2
CCOC(=O)C1=C(O)c2ccccc2C(=O)/C1=C\c1ccc(CC)cc1	CYP2C9 inh 97, CYP2C19 inh 89
COC(=O)NNC(=O)C(C)Oc1ccc(Cl)cc1Cl (centres undefined)	none
S=C(c1ccc(-c2ccccc2Cl)o1)N1CCOCC1	none
CN(C1CCCCC1)S(=O)(=O)c1cccc(C(=O)OCC(=O)NC2CCCc3ccccc32)c1 (centres undefined)	none (no result: CYP2C9 inh, CYP2C19 act, CYP2C9 activ, CYP2C19 inh)
Cc1ccc(C2=[N+]([O-])C(C)(C)N(O)C2(C)C)cc1	Measles CPE 46 (no result: CYP2C9 inh, CYP2C19 act, CYP2C9 activ, CYP2C19 inh)
CCn1c(SCC(=O)c2ccccc2)nc2c(c1=O)SC(C)C2 (centres undefined)	CYP2C9 inh 89.9
COc1ccc(CCNCc2csc3nc4ccccc4n23)cc1OC	none
CN1CCc2c(C#N)c(N3CCCCC3)nc(NCc3ccccc3)c2C1	CYP2C9 inh 74
O=C(COC(=O)c1ccccc1Oc1ccccc1)NCc1ccco1	CYP2C9 inh 56
O=C1c2ccccc2C(=O)N1CCCCN(C(=O)c1cc([N+](=O)[O-])cc([N+](=O)[O-])c1)c1ccc(Cl)cc1	none (no result: CYP2C9 inh, CYP2C19 act, CYP2C9 activ, CYP2C19 inh)
CCOc1nc2c(c(=O)n(C)c(=O)n2C)n1Cc1ccccc1Cl	none
N=C1C(c2ccccc2)=C(O)CN1c1cccc(S(=O)(=O)Nc2cccc(C(F)(F)F)c2)c1	none (no result: CYP2C9 inh, CYP2C19 act, CYP2C9 activ, CYP2C19 inh)
O=C(Cn1ncc2c(=O)oc3ccccc3c21)NCC1CCCO1 (centres undefined)	none
Cc1ccc2[nH]c(=O)c(CN(Cc3ccccc3)Cc3nnnn3C3CCCC3)cc2c1	CYP2C9 inh 66, CYP2C19 inh 93
O=C(NCC1CCCO1)C1CCC(N2C(=O)c3ccccc3C2=O)CC1 (centres undefined)	CYP2C9 inh 72, CYP2C19 inh 56
CN(Cc1cccc(F)c1)C(=O)c1ccc(S(=O)(=O)C(F)F)cc1	CYP2C19 inh 59
CCOC(=O)C1=C(N)c2ccccc2CC1C(C)C (centres undefined)	CYP2C9 inh 81, CYP2C19 inh 96
Cc1cccc(-n2c(Cc3cc(=O)[nH]c(=O)[nH]3)nnc2SCC(=O)N2CCCCC2)c1	none
COc1ccc(OC)c2[nH]c(=O)c(CCNS(=O)(=O)c3ccc(C)cc3)cc12	CYP2C9 inh 68
Cc1nn(C)c(C)c1S(=O)(=O)N1CCC(C(=O)NCC2COc3ccccc3O2)CC1 (centres undefined)	none
O=C(NC1CC2CCC1C2)C1CCN(S(=O)(=O)c2ccc(-c3nn[nH]n3)cc2)CC1 (centres undefined)	CYP2C9 inh 87
CCOC(=O)c1c(NC(=O)CN2C(=O)NC3(CCC(C)CC3)C2=O)sc(C)c1-c1ccc(C)cc1 (centres undefined)	none (no result: CYP2C9 inh, CYP2C19 act, CYP2C9 activ, CYP2C19 inh)
CCOP(=O)(O)c1ccccc1OCCCCCOc1ccccc1P(=O)(O)OCC	none
CCOC(=O)Cn1nc(/C=C/c2ccc(C(C)C)cc2)ccc1=O	none
CCOc1ccc(NC2CCN(C(C)=O)CC2)cc1	none
COC(=O)c1ccc(NCCc2csc(-c3ccc(C)cc3)n2)c([N+](=O)[O-])c1	CYP2C9 inh 60, CYP2C19 inh 52
Cc1nc([N+](=O)[O-])c(Br)n1CC(=O)c1ccccc1	CYP2C19 inh 51
